Hit rate of the full screen: of about 53,000 sequences, about 3,700 (7%) were called active.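 Rule for the calls: active = gene knockdowns whose robust z-score for IL-1 alpha signal is at least 2 or at most -2, so actives lie on both sides; inactive = the rest.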 This excerpt belongs to a sample that is enriched for actives.
Experiment: Components of the Cytosolic LPS Sensing Pathway: Gene Identification via Genome-wide siRNA Screen;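 note: robust z of the log signal after scaling to non-targeting control siRNA wells of the plate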
Conditions: RAW264.7 macrophages, IL-1a HTRF, actives lie on both sides, screened at 100 nM (by protocol), cells primed 5 h with Pam3CSK4 first
In short: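 Using IL-1a HTRF as read-out, the screen measured release from RAW264.7 cells after 48h siRNA knockdown (100 nM), 5 h Pam3CSK4 priming and 24 h cytosolic LipidA. Values were expressed relative to negative-control wells as robust z-scores.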

z-score, active:
GGAUUCUUGGAGCUCAUUATT against Stag3 -2.46
GCGACACAUUCGAUCUCAGTT against Mecom 4.11
GCAUAGAAACCAUGCACAUTT against Acot2 3.28
GGCAGAUAAAGAUGGAGCATT against Ndp 3.69
GGGUCUACCACAUGUACAUTT against Slc16a6 2.23
GGAACCAGUGCUGCAUUUATT against Defb41 -2.05
GGACCGGUUUAUUUGGCGGTT against Mmp2 3.43
GCUCAGCUGUGGGUAAUACTT against Raver2 -2.77
CGUACACCGUAUUCAUGACTT against Rapgef5 3.6
GGACUGUUGAAUAAAACCUTT against Rnps1 -2.29
GGAGCUGUAAAGGCUACAATT against Sulf2 4.14
CCGAGUAAUUGGAAGUGGUTT against Ldha 2.08
CGUGGGACCUGGUAUGUAATT against Slc22a12 2.79
GCACCUCGGUCAUUUAUAUTT against Mettl14 -2.51
GGCACUGUUCGGCAAGAAGTT against Trappc5 -2.1
GGCCCUUCAUGAAGAGCAATT against Carf 2.07
GCCUAAACUACCCUUAUAGTT against Ocln 3.4
GGUGUCAUUCAACUUGCAUTT against Rnase10 -2.55
CGACGAGGAAUAACCUCUCTT against Myh6 2.05

z-score, inactive:
GCCUAUUUGACGUGCAGAGTT against Crocc -0.0336
GACCUACCAGAUGAAGGUCTT against Vmn1r28 0.29
CCCAAGAUCUAAGAGUAUUTT against Rin3 -1.18
GGUCUUCAGAAUCCUCAAUTT against Ap1g2 -0.4
GCUCACCCAACAAUAUCCATT against Slc17a8 -0.881
GGCUACUGUAGGAAGAAAUTT against Defb20 1.7
GGUCUCAAUCAGAGUUACATT against Zfp324 -0.936
GGAAGCCACCUUAACAUUATT against Osgin1 -0.814
GGAUAGAGACUGCUGGGUUTT against Zfp579 0.248
GGAGAAAGACAUCAGAAAGTT against Rdh16f2 0.942
GGCUGGACACUGAGAAAAATT against Adcy4 1.63
GCCAACCAAAACCUAAGCATT against Gjc1 -1.44
GGCUACAGCCGUCAAAGAUTT against R74862 -0.091
GGUUGGAUUAUUAGGAAUUTT against Dnah5 0.0387
GGUUGACUAUACUGAAAAGTT against Prrc2a -0.606
GCGGUCAAAUGCAACAAACTT against Fabp5 -0.33
GGUGUCAACAUUGCAUACUTT against Gatad2b 1.62
GGAGUGAGACAAUUCUCACTT against Sprr2k 0.555
GGAGAUAAAGAGGAACAUUTT against AI504432 1.01
CCACGAUAGCACCUAUUUUTT against Gucy2c -0.405
GGAGAAUCUUAGAGAUUAUTT against Pramel1 0.722
GCAGCUUUAGGUCCAUUCGTT against Pkd2l2 -0.696
GGAACACUGGAAGAAAGAUTT against Arhgap35 -1.21
GGGUUCAACACAGCCAAUGTT against Fam151a 0.987
GGAAGAGCUGGACUUCUUCTT against Hoxb2 1.71
CGUACCACACGAUGAAUAGTT against Pou4f1 -0.525
GGAGUACAUUGUGAAUGUUTT against Tnr -1.44
GGAACUUGUUUCAUAUCGUTT against Scfd1 0.839
GGGAUCAGAGAUAUAGCCATT against Vmn1r192 -1.74
GGAUCUCAGAUUUACUGUCTT against Dedd2 0.484
GGUACUCCUAGAACUCUACTT against 2410002F23Rik 1.01
CCUAGGUCAUAUUUCUCCATT against Bgn 0.224
GCAGGAACACUGGUUUGAATT against Otud5 -0.653
AACGUAAUUAGCGUGAAUUTT against Cyp2j11 0.337
CGCGCAGAUGCACCAGAUUTT against 2610028H24Rik 1.12
GUUUCUCGAAGAGCAUCCUTT against Cyb5a 0.732
GGGAGCAGAUUGAAACAGUTT against Eri2 -0.546
GGAGAGCUUGUUCAAGUGCTT against Zxdc -0.86
GGUGAACUUUACCUUCAACTT against Mov10 0.867
UACUUAGGCCCUUGAGCAUTT against Timm10 0.725
GGCUGGUUACCUGCAUAAGTT against Sh3bp2 0.225
GGUGCCAUUGAUUCUGUAGTT against Smim10l2a -0.807
CCCACAGCUCUGACAUUUUTT against Fbxo6 -0.315
CGUUUCAACAAGCUCGUGUTT against Rbmxl2 1.02
CCCUGAGAAGGAUGCGAAATT against Mgat4b 0.44
GCAUGUGUCAAGAUGUCUGTT against Tec 1.36
GGGAACAAGUUGAGCUACUTT against Ebp -0.0574
CCUGAAAGAUAACAAGUGGTT against Rnls 0.0112
CCCAGAAUUAAACAUAGCUTT against Rrh 0.0181
CCAAAUCCCAGAGUUAUUUTT against Htr2c 0.361
GGAAUUGCACUUUUCCAAUTT against Phlda1 0.481
GGCUUUAGUUGUCUUUUAUTT against Cxcr1 0.609
GGAUCCGUGAAUGUAGUCATT against Rapgef4 -0.793
GCAAAGAAGCUCUUUAGAGTT against Hoxc5 0.455
CCGAAAAUGGUUAGGACAUTT against Kynu 1.44
GGAUGAAGAACUCAGAGUGTT against Slc66a2 -1.24
GGCUAUCCAGAGAUACGUGTT against Snrnp25 -0.571
GGCAGGAGAAAGGCCUUUUTT against Olfr535 0.123
CGGACACAUUGACUGAAUATT against Adgrl1 -1.45
GGUAGGACUAACAAUAAAATT against Gpr4 -0.0158
GGACUUUUCAUUUGAAGCATT against Gar1 1.03
CCAUUAACUCUUUGAGUAUTT against Omg 0.321
GGAACAAGAAACCACAAUGTT against Agpat1 0.281
GCAGCAGUGAAAUAGCUUCTT against Eya1 -0.643
GGCCUUCAAGUGCAUGAUGTT against Yaf2 -1.65
GGCAUUCCCAGUCGUAAAGTT against Kctd3 -1.1
GCAAGAUCCAGCCCUAUCATT against Usp17lc -0.439
GGACUUCGUGAACAAGAUCTT against Grin2b -0.439
CCAAGAUUGACAUCAUCCGTT against Pkn1 -0.595
GGUGGAUGUUCGCAUGAUUTT against Ip6k1 -1.2
GCCCAUUAAUGCGUAUUUUTT against Mettl2 1.22
GGAAAUCAGCUGUGAAAAATT against Fbxl20 -0.628
GAGAAACUAUGGCUGAAAATT against Klk1 0.439
AACUAGCAAUAUGAUGGAGTT against Chic1 -0.55
CGAGCAUAAAAGUUAUGUGTT against Chaf1b 1.07
GGAAGGGUUUGUUUGUUUATT against Nkiras1 1.55
GAAAUGAGUCCUUGAAAAGTT against Olfr127 -0.0661
AGUGUAACUGCAGAAGCCUTT against Olfr207 -1.3
GCUAUUGACAUAAUGAGGCTT against Nfe2l3 -1.41
GGAUCUCCCUCUAAAUAUUTT against Hsp90aa1 -0.138
GGAUUCAGAAGGCCUCAGUTT against Olfr399 0.132
CGUGGUAGUGAAAAUUGAGTT against Xbp1 0.282
GCUCAUGACACUCUUCCUGTT against Spib 1.45
CGUAGCUAAUCCGUAAAAGTT against 1700120K04Rik -1.93
GGAUGUUUGGACAUCAUUUTT against 2610002M06Rik 0.204
GCAUUUAAGGACCUUGUAATT against Olfr813 -1.5
CGCAGACAACAAAGUAGAATT against Sars 0.738
GCGAUAUUUCAAGAGAAGCTT against Evc2 -0.372
CCAAACACUAUGUGACAAGTT against Trim8 -0.626

Reference: PubChem BioAssay AID1508600 (Functional Genomics Laboratory (NCATS/FGL), 2020)
